Test results published in the supplement of paper PMC5641865, “A screen for kinase inhibitors identifies antimicrobial imidazopyridine aminofurazans as specific inhibitors of the Listeria monocytogenes PASTA kinase PrkA” (The Journal of Biological Chemistry, 2017).
“And” between values parts separate entries of the source, which are not always exact repeats. Equal values may be shown once. ± gives the standard deviation of the averaged measurements.

system: Listeria monocytogenes 10403S; test: growth inhibition relative to ceftriaxone-alone control; higher = stronger potentiation of ceftriaxone growth inhibition; settings: 10 µM; ceftriaxone 1 ug/ml; 12 h
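Also: End-point A600 read in BHI broth at 37 °C with 2% DMSO, inhibition computed as (1 − OD with compound plus ceftriaxone ÷ OD with ceftriaxone only) × 100.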

SMILES	growth inhibition
Nc1nccc(Oc2ccc(NC(=O)c3c[nH]cc(-c4ccc(F)cc4)c3=O)cc2F)c1Cl	1.11 ± 36%
OCCCNc1nccc(-c2c(-c3ccc(F)cc3)nn3cc(C(F)(F)F)ccc23)n1	15.6 ± 7.1%
Nc1ncnc2occ(-c3ccc(NC(=O)Nc4cc(C(F)(F)F)ccc4F)cc3)c12	-0.902 ± 0.59%
Cc1ccc(C(=O)NC(C)C)cc1-c1ccc(C(=O)NCC2CC2)cc1	-1.2 ± 0.17%
COc1cc(Nc2ncc(F)c(Nc3ccc4c(n3)NC(=O)C(C)(C)O4)n2)cc(OC)c1OC	9.08% and 0.52%
O=c1c(O)c(-c2ccc(O)c(O)c2)oc2cc(O)cc(O)c12 [Quercetin (Sophoretin)]	20.4 ± 13%
CCn1c(-c2nonc2N)nc2cncc(C(=O)NCCNC)c21	-6.44 ± 0.39%
CCn1c(-c2nonc2N)nc2c(C#CC(C)(C)O)ncc(OC[C@@H]3CCCN3)c21	74 ± 6.7%
FC(F)(F)c1ccc(Nc2nc3ccc(Oc4ccnc(-c5ncc(C(F)(F)F)[nH]5)c4)cc3[nH]2)cc1 [Raf265 Derivative]	49.3 ± 21%
O=C(NC1CCNCC1)c1n[nH]cc1NC(=O)c1c(Cl)cccc1Cl	13.4 ± 5.9%
O=C1NC(=O)C(c2cccc(Cl)c2)=C1Nc1ccc(Cl)c(C(=O)O)c1	9.83 ± 0.41%
Nc1nc(-c2ccc(F)cc2)c(-c2ccc3ncccc3n2)s1	-1.57 ± 2.7%
NCC(=O)Nc1ccc(-n2nc(C(F)(F)F)cc2-c2ccc3c(ccc4ccccc43)c2)cc1	85.45 ± 0.52%
CNC(=O)c1ccc(C)c(-n2c(C)cc(OCc3ccc(F)cc3F)c(Br)c2=O)c1	35.2 ± 11%
CNC(=O)c1cccc(C#Cc2cncnc2Nc2ccc(OCc3cccc(F)c3)c(Cl)c2)c1	-0.177 ± 4.2%
